Source: PubChem BioAssay (National Center for Advancing Translational Sciences (NCATS))
HP1b binding inh = blocks HP1-beta chromodomain binding to methylated histone tails. Potency, µM (doses to about 114 µM), most hits filed as inhibitors. AlphaScreen HP1-beta / biotin-H3K9me3 peptide binding. 390,000 tested, 0.56% active; note: nearly all actives have a fitted effect of over 70% in size
Target sequence (P83916 whole entry, looked up): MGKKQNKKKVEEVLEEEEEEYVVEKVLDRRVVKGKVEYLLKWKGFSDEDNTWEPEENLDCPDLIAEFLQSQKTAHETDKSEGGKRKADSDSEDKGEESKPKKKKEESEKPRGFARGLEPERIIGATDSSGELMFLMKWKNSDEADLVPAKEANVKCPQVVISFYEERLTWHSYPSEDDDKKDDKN
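Compound inhibition of the preformed complex between 50 nM HP1-beta and 50 nM biotinylated H3K9me3 peptide was read by AlphaScreen. Buffer was PBS pH 7.4 with 0.01% Tween-20. Incubations ran 30 min at room temperature, with 10 ug/mL donor/acceptor beads.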
BAZ2B inh = inhibitors of human BAZ2B bromodomain. Q9UIF8. AlphaScreen BAZ2B-H3K14Ac peptide displacement. Potency, µM (doses to about 114 µM), most hits filed as inhibitors. 360,000 tested, 4.4% active. AID 504333; note: nearly all actives have a fitted effect of over 60% in size
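Multi-concentration screen (max 110 uM) measuring displacement of acetylated histone H3 peptide from BAZ2B by AlphaScreen, using 50 nM protein, 50 nM peptide and 10 ug/mL streptavidin donor plus Ni-chelate acceptor beads.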
PLK1 PBD inh = blocks phosphopeptide binding to human PLK1 polo-box domain. Potency, µM, most hits filed as inhibitors. P53350. Plk1 PBD binding of FITC phosphopeptide, fluorescence polarization. 360,000 tested, 2.8% active; note: series mostly up to about 57 µM; nearly all actives have a fitted effect of over 65% in size
JMJD2A Tudor = JMJD2A Tudor domain (human) inhibition; O75164; AlphaScreen JMJD2A-Tudor / H3K4me3 peptide binding; Potency, µM (top dose mostly 114 µM), actives largely listed as inhibitors; 390,000 tested, 4.4% active; note: nearly all actives have a fitted effect of over 50% in size
G9a inh = inhibitors of human histone lysine methyltransferase G9a. Q96KQ7. G9a H3K9 monomethylation, AlphaScreen, 2 h. Potency, µM (highest dose often 102 µM), actives largely listed as inhibitors. 350,000 tested, 8.8% active. AID 504332; note: nearly all actives have a fitted effect of over 75% in size
Target sequence (Q96KQ7 913-1193 limits assumed): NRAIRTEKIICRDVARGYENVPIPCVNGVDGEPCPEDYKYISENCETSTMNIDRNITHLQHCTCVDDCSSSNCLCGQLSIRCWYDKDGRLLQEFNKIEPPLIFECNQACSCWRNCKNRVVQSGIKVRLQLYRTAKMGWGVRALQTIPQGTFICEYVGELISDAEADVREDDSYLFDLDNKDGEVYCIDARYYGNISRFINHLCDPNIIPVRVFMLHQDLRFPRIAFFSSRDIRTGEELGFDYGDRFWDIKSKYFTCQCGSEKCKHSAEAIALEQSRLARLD
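Quantitative HTS format: methyltransferase activity on a biotin-tagged H3K9 peptide is measured by AlphaScreen, using a rabbit anti-monomethyl-H3K9 antibody with streptavidin donor and anti-IgG acceptor beads. Final levels are 20 nM enzyme, 500 nM peptide, 20 uM SAM; 2 h RT.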
VDR inh = blocks the human vitamin D receptor; Potency, µM, most hits filed as inhibitors; 400,000 tested, 0.93% active; P11473; AID 504847; VDR-SRC2-3 peptide fluorescence polarization, 2 h
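Fluorescence polarization assay of small-molecule disruption of VDR binding to coregulator peptide SRC2-3. Compounds and controls pin-transferred, then read after 2 h incubation at ambient room temperature.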
Hits are given with their value; - = inactive; ? = inconclusive; . = no result shown; [ ] = dose if it differs, or a comment. An excerpt weighted towards active compounds, which were near 11% of everything screened. Calls come from the whole dose curve; as a rule, active = well fitted curve in the direction sought with a large enough effect; inconclusive = small, poorly fitted or top-dose-only effect, or another doubt; inactive = no such curve, though single readings can be large; an effect the other way counts as inactive or inconclusive.

SMILES	HP1b binding inh	BAZ2B inh	PLK1 PBD inh	JMJD2A Tudor	G9a inh	VDR inh
[O-]C1=N/[N+](=C/c2ccccc2)CC1	-	-	-	-	14µM	-
C[C@H](N)C(=O)O	.	.	.	.	.	-
Cc1csc(NC(=O)CSc2[nH]c(=O)ncc2C)n1	-	-	-	-	-	-
O=C(N/N=C\c1cccc([N+](=O)[O-])c1O)C1COc2ccccc2O1 (stereo not given)	-	35.5µM	-	?	-	-
O=C(O)CSc1c(O)c2ccccc2[nH]c1=O	-	14µM	21µM	11µM	4.5µM	-
CCOc1ccc(-c2nc(SCC(=O)c3ccccc3)n[nH]2)cc1	-	-	.	25µM	14µM	-
Cc1cc(C(=O)CSc2nc3ccc(Cl)cc3[nH]2)c(C)n1CC1CCCO1 (stereo not given)	-	?	-	?	45µM	-
CCOc1ccccc1Nc1nc(N)nc(CSc2nncn2C)n1	-	-	-	-	-[12.7 µM]	-
COc1cc(OC)cc(C(=O)NCc2n[nH]c(=S)n2-c2ccccc2OC)c1	-	-	-	10µM	1µM	-
Cc1nnc(SC(C)C(=O)NC2CCCCC2)[nH]c1=O (stereo not given)	-	.	27µM	?	.	-
COc1cccc(/C=N/NC(=O)c2c(C)nc3ccc(Br)cn23)c1O	-	7.94µM	?	35.5µM	-	-
Cc1ccc(NC2CCCN(C(=O)c3cn4cccc(C)c4n3)C2)cc1C (stereo not given)	-	-	-	-	?	-
COC(=O)C(Cc1ccc(O)cc1)NC(=O)CCc1nc2ccccc2s1 (stereo not given)	-	-	-	-	39.8µM	-
CN(Cc1ccccc1)C(=O)c1ncn2c1C(=O)N(C)CC2	.	.	-	.	.	.
CCCN1C(=O)SC(CC(=O)Nc2ccc(C)cc2)C1=O (stereo not given)	-	-	-	-	-	-
O=C(COC(=O)c1cncc(Br)c1)NCc1ccco1	-	32µM	?	-	-[0.0925 µM]	-
O=C(N/N=C/c1ccc2c(c1)OCO2)c1sc2cc(Cl)ccc2c1Cl	-	?	-	89µM	-	-
CCCc1nc2c(s1)CCc1onc(-c3ccc(OC)cc3)c1-2	?	.	27µM	-	.	?
O=C1CNC(=O)/C1=C/c1ccc(Br)cc1	-	-	7.52µM	-	.	-
CCCC(=O)NNc1c2ccccc2nc2ccccc12	-	-	-	-	-	-
Cc1ccccc1Nc1nc(-c2ccccc2)c(C(=O)Nc2cccnc2)s1	-	-	29.9µM	?	-	-
Cc1cc(NC(=O)COc2ccccc2)ccc1Cl	-	-	-	-	-	-
COc1ccc2c(c1)c1ncnc(N3CCN(Cc4ccc5c(c4)OCO5)CC3)c1n2C	.	-	.	.	-	.
Cc1nnc(N/N=C/c2ccccc2O)n1N	-	40µM	-	?	-	-
CCc1ccc(-c2nc(CSCC(=O)N3CCN(c4ccc(F)cc4)CC3)c(C)o2)cc1	-	-	.	-	-	-
SMILES	HP1b binding inh	BAZ2B inh	PLK1 PBD inh	JMJD2A Tudor	G9a inh	VDR inh
CCCCN(CC)C(=O)c1cc2c(=O)n3cccc(C)c3nc2s1	-	-	16.8µM	-	-	-
CCOc1cc(CNC(=O)C2COc3ccccc3C2)cc(OCC)c1OCC (stereo not given)	-	-	.	-	-	-
COc1cccc(-c2noc(COc3ccc(C(C)(C)C)cc3)n2)c1	-	-	.	-	-	-
COC(=O)C1=C(C)N(c2ccc(C)c(C)c2)/C(=C/c2ccc(O)cc2)C1=O	-	-	-	-	?	-
Cn1nnc2c(N3CCN(c4ccc(F)cc4)CC3)ncnc21	-	-	.	40µM	-	-
O=C(c1ccco1)[C@@H]1[C@@H]2C(=O)N(c3ccc(Br)cc3)C(=O)[C@@H]2C2c3ccccc3C=CN21 (stereo not given in full)	-	?	?	?	-[2.33 µM]	-
COC(=O)C1CCN(C(=O)C2CCC(=O)N(CCc3cccc(F)c3)C2)CC1 (stereo not given)	-	-	-	-	-	-
Cc1ccc(C(=O)N2CCN(CCNC(=O)C(=O)NC(C)C)CC2)cc1	-	-	-	-	.	-
CCCn1c(/C=C/c2ccccc2)nc2ccccc21	-	-	-	-	-	-
COc1ccc(S(=O)(=O)Nc2cc3c(cc2NCc2ccccc2)n(C)c(=O)n3C)cc1OC	-	50µM	.	?	13µM	-
CCc1ccc2nc(N(CCN(C)C)C(=O)c3ccc4ccccc4c3)sc2c1	-	?	-	?	79.4µM	-
O=C(O)c1ccc(-c2nc3ccccc3[nH]2)cc1	-	-	-	-	-	-
O=C(CNCc1ccccc1Cl)NCc1ccco1	22.4µM	20µM	-	-	-	-
Cc1ccc(OCCOc2cccc(Br)c2)c([N+](=O)[O-])n1	-	-	-	-	-	-
COc1ccc(Nc2nc(-c3ccc(OC)cc3)cs2)cc1	-	-	-	-	-	-
Cc1cc2c(cc1NS(=O)(=O)c1ccc(F)cc1)n(C)c(=O)c(=O)n2C	-	-	.	-	-	-
CC(=O)Nc1c(Cl)cc(Cl)c2c1Cc1cc(Cl)ccc1-2	-	.	-	-	.	-
COc1ccc(Cl)cc1S(=O)(=O)N1CCC(C(=O)NCCC2=CCCCC2)CC1	-	-	-	-	-	-
COc1ccc(NC(=O)C2(C)CCN2Cc2csc3ccccc23)cc1OC (stereo not given)	.	.	-	.	.	.
CCOC(=O)C1(C)/C(=N/Nc2ccccc2)C(=O)C(=O)N1c1ccccc1 (stereo not given)	40µM	?	24µM	32µM	8.9µM	?
CC(C)c1ccccc1NCC(=O)N1CCN(Cc2ccccc2)CC1	-	-	-	-	50µM	-
